Measured values published in PubChem BioAssay (NCATS).
Inconclusive results are not listed. Calls of active or inactive are those of the source. Calls come from the whole dose curve; as a rule, active = well fitted curve in the direction sought with a large enough effect in the repeat runs; inconclusive = weak or mixed curves; inactive = no such curve, though single readings can be large; an effect the other way counts as inactive or inconclusive.
Note: nearly all actives have a fitted effect of over 55% in size.
Potency is the fitted concentration of half-maximal effect.

What follows are compounds tested against Cytochrome P450 2D6 (Homo sapiens) (UniProt P10635) (assay: Cytochrome P450 family 2 subfamily D member 6 (CYP2D6) small molecule antagonists: luciferase biochemical (cell-free) qHTS assay (AID 1645840)). Details: P450-Glo CYP2D6 enzyme, luciferin luminescence, 1 h; series mostly up to 57.4 µM.
Sequence of Cytochrome P450 2D6 (Homo sapiens) (P10635 whole entry, looked up): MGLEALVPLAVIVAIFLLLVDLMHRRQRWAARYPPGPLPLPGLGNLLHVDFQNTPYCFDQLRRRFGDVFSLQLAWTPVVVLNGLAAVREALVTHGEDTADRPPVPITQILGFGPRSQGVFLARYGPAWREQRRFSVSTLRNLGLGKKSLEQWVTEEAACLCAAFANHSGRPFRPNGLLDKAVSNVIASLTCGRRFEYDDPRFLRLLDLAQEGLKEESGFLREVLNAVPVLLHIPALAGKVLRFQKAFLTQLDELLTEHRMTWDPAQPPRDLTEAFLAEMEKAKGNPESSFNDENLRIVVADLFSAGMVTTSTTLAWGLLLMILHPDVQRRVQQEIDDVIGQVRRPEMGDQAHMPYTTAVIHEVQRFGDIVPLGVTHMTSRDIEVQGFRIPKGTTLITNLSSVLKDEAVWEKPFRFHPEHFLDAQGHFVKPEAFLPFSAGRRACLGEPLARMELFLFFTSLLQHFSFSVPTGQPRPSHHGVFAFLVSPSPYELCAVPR
Summary of the method: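 P450-Glo CYP2D6 system: proluciferin substrate converted by enzyme to luciferin, read by luminescence proportional to activity. Enzyme-substrate mix with compound 10 min at room temperature, then NADPH regeneration 1 h before detection reagent.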
For `Fc1cc(F)c2c(c1)C1C=CCC1C(c1cccnc1)N2` (centres undefined), the Potency was 23.9 µM (active). `CN=C(NS(=O)(=O)c1ccc(Cl)cc1)N1C[C@H](c2ccccc2)C(c2ccc(Cl)cc2)=N1` was tested, and the Potency was “inactive”. With `CN1CCC2=C(C1)c1ccccc1Cc1ccccc12` the Potency was 0.477 µM (active). With `Cc1ccc2c(c1)[C@H]1CN(C)CC[C@H]1N2C(=O)CSc1nnnn1-c1ccc(Cl)cc1` the Potency was 10.7 µM (active).

The compounds below were run against Cytochrome P450 2C9 (Homo sapiens) (UniProt P11712) (assay: Cytochrome P450 family 2 subfamily C member 9 (CYP2C9) small molecule antagonists: luciferase biochemical (cell-free) qHTS assay (AID 1645842)). Details: P450-Glo CYP2C9 enzyme assay, luciferin luminescence; series mostly up to 57.4 µM.
Sequence of Cytochrome P450 2C9 (Homo sapiens) (P11712 whole entry, looked up): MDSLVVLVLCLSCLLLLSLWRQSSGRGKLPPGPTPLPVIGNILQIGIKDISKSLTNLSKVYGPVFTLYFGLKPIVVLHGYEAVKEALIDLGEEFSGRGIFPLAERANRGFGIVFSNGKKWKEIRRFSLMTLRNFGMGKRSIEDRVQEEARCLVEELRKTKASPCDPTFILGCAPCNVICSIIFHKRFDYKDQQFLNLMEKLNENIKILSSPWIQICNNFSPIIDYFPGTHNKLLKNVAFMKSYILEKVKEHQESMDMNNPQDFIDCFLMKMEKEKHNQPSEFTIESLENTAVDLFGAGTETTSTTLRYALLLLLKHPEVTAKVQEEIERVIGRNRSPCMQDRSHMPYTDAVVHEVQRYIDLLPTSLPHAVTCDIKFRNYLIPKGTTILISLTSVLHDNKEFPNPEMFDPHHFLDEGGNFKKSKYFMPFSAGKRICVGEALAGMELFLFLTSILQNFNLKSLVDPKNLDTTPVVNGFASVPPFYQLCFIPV
Summary of the method: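 P450-Glo CYP2C9 system: proluciferin substrate with enzyme in mix containing 0.4% BSA, 10 min at room temperature, then NADPH regeneration solution added and incubated 1 h at 37C. Detection reagent stopped reaction; luminescence read after 20 min as RLU.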
For `CN(Cc1cccc(-c2ccncc2)c1)C(=O)Oc1ccc(-c2ccc(C(N)=O)cc2)cc1`, the Potency was “inactive”. `CN(C(=O)C(c1ccccc1)c1ccccc1)[C@H](CN1CC[C@H](O)C1)c1ccccc1` was tested, and the Potency was “inactive”. `Fc1cc(F)c2c(c1)C1C=CCC1C(c1cccnc1)N2` (centres undefined) was tested, and the Potency was 5.35 µM (active). For `CN=C(NS(=O)(=O)c1ccc(Cl)cc1)N1C[C@H](c2ccccc2)C(c2ccc(Cl)cc2)=N1`, the Potency was “inactive”. In the case of `CN1C(=O)[C@@H](Cc2c[nH]c3ccccc23)N=C(c2ccccc2F)c2ccccc21`, the Potency is reported as 6.74 µM (active). With `CN1CCC2=C(C1)c1ccccc1Cc1ccccc12` the Potency was “inactive”. In the case of `CCOc1ccc(Oc2ccc(OCc3cc(F)ccc3F)cc2)c(N)c1`, the Potency is reported as 10.7 µM (active). For `CC(C)[C@H](NC(=O)c1nn(Cc2ccc(F)cc2)c2ccccc12)C(N)=O`, the Potency was 6.74 µM (active). With `Cc1ccc2c(c1)[C@H]1CN(C)CC[C@H]1N2C(=O)CSc1nnnn1-c1ccc(Cl)cc1` the Potency was “inactive”. With `CCCCCn1cc(C(=O)Oc2cccc3cccnc23)c2ccccc21` the Potency was 3.38 µM (active).
